Data on 43 compounds can be found in article PMC4336329 (PLoS ONE, 2015).

The structures appear in SMILES notation. In all, about 310,000 compounds went through this assay and about 14,000 (4.5%) showed an effect of 50% or more. The effect is printed as a negative number. The sample as a whole holds a higher share of strong results than the screen did.
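Note: peak tail current of the secondary pulse compared with the same well before compound.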

The target in the assay is human ether-à-go-go-related gene (hERG) potassium channel (human, UniProt Q12809). The assay is described as follows: primary screen, population patch clamp on CHO cells stably expressing hERG; higher = less effect of the substance.
Chain of human ether-à-go-go-related gene (hERG) potassium channel (Q12809 whole entry, looked up): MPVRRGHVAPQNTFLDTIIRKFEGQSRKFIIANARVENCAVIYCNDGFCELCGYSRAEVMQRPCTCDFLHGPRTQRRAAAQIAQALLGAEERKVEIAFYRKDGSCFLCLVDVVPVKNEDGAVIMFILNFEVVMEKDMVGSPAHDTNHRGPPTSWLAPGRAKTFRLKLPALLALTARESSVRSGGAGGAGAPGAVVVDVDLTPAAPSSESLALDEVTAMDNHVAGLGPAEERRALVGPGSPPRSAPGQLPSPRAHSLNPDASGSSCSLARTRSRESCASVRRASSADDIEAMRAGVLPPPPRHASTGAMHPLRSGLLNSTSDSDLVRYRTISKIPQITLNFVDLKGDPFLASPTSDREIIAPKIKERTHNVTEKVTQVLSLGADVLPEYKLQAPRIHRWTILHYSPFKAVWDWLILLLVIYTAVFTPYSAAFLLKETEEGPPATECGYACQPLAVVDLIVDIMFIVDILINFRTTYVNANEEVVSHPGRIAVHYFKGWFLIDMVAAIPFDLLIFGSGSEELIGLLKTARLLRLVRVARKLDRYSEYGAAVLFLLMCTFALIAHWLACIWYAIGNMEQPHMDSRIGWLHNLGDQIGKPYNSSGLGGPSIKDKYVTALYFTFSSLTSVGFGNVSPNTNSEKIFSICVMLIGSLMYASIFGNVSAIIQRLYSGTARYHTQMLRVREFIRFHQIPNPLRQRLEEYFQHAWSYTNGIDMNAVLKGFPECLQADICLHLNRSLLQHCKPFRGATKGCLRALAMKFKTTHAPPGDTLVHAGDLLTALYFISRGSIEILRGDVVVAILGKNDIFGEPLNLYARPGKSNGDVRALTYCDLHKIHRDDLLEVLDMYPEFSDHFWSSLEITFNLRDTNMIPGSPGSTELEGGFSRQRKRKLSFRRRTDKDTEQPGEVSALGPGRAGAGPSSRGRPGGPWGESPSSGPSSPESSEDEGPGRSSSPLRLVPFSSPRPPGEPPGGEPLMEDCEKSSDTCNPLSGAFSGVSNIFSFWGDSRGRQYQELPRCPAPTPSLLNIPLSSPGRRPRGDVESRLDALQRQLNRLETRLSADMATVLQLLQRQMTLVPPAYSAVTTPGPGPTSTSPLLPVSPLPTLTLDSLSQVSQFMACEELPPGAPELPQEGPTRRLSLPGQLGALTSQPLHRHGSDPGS
Take `Cc1cc(C)cc(N(C(C)C(=O)N2CCCCC2)S(C)(=O)=O)c1` (stereo not shown): the “hERG current change (%, negative = inhibition) at 10uM” value is 4.06%.

Take `Cc1ccccc1NC(=O)NC1CCCCCCC1`: the “hERG current change (%, negative = inhibition) at 10uM” value worked out at 8.64%.

Take `Cc1ccc(CN2CCN(Cc3cccc4nccnc34)CC2CCO)cc1` (stereo not shown): the “hERG current change (%, negative = inhibition) at 10uM” value is on record as -66.6%.

Regarding `O=C(O)CCc1nc2cc(C(F)(F)F)ccc2n(Cc2ccccc2)c1=O`, the “hERG current change (%, negative = inhibition) at 10uM” value amounted to 23.8%.

In the case of `O=C(O)CN(Cc1ccco1)S(=O)(=O)c1ccccc1`, the “hERG current change (%, negative = inhibition) at 10uM” value is listed as 11.6%.

On to `Cc1cc(/C=C2\C(=O)NC(=O)N(Cc3ccco3)C2=O)c(C)n1-c1ccc(C(=O)O)cc1`, for which the “hERG current change (%, negative = inhibition) at 10uM” value is given as 12.2%.

Consider `COc1ccc(OCC(=O)Nc2ccc3c(c2)nc(CCN2CCCC2)n3C)cc1`, for which the “hERG current change (%, negative = inhibition) at 10uM” value is -55%.

Take `Cc1nc2nc(C)c(CCC(=O)NCCC3=CCCCC3)c(C)n2n1`: the “hERG current change (%, negative = inhibition) at 10uM” value is 4.49%.

Regarding `O=C(NC1CCCCC1)c1cc([N+](=O)[O-])ccc1N1CCCCC1`, the “hERG current change (%, negative = inhibition) at 10uM” value is on record as -17%.

Consider `O=C(NCc1ccco1)c1ccc(Br)c(S(=O)(=O)N2CCCCC2)c1`, for which the “hERG current change (%, negative = inhibition) at 10uM” value is recorded as -53%.

Turning to `CC(CC(=O)NC1CCCCC1)S(=O)(=O)c1ccc2c(c1)CCN2C(=O)C1CC1` (stereo not shown), the “hERG current change (%, negative = inhibition) at 10uM” value is 28.2%.

On to `COc1ccc(S(=O)(=O)N(CCC#N)Cc2ccco2)cc1OC`, for which the “hERG current change (%, negative = inhibition) at 10uM” value was 17.8%.

For the compound `CN1CCN(C(=O)c2cc3c(=O)n4ccccc4nc3s2)CC1`, the “hERG current change (%, negative = inhibition) at 10uM” value came out at -2.57%.

As to `Nc1c(-c2cccc(Cl)c2)cnc2c(-c3ccccc3)cnn12`, the “hERG current change (%, negative = inhibition) at 10uM” value is listed as 13.9%.

In the case of `Cc1cc(C)n(-c2nc(NCCN(C)C)c3c4c(sc3n2)CCCC4)n1`, the “hERG current change (%, negative = inhibition) at 10uM” value is given as -16.3%.

Turning to `Cc1cc(N2CCN(c3ccccc3)CC2)nc(N)n1.Cl`, the “hERG current change (%, negative = inhibition) at 10uM” value is recorded as -42.9%.

For the compound `CCOC(=O)N1CCN(C(=O)c2cc3cc(OC)c(OC)cc3[nH]2)CC1`, the “hERG current change (%, negative = inhibition) at 10uM” value amounted to 5.96%.

Take `O=C(NC1=NCCS1)C1CC2CCC1C2` (stereo not shown): the “hERG current change (%, negative = inhibition) at 10uM” value was 2.05%.

For the compound `Cc1ccc(OCC(=O)N2CCC(N3CCCCCC3)CC2)cc1`, the “hERG current change (%, negative = inhibition) at 10uM” value was -28.3%.

With `O=S(=O)(c1ccccc1)N(CC(O)Cn1c2ccccc2c2ccccc21)c1ccccc1` (stereo not shown), the “hERG current change (%, negative = inhibition) at 10uM” value is 14.9%.

Regarding `CC(NC(=O)C12CC3CC(C1)CC(n1cncn1)(C3)C2)C12CC3CC(CC(C3)C1)C2` (stereo not shown), the “hERG current change (%, negative = inhibition) at 10uM” value was -61.9%.

For the compound `CCCCNC(=O)CCCCCNS(=O)(=O)c1ccc(OC)cc1`, the “hERG current change (%, negative = inhibition) at 10uM” value is reported as 13.8%.

As to `O=C(N/N=C/c1ccc(O)c(O)c1)NC12CC3CC(CC(C3)C1)C2`, the “hERG current change (%, negative = inhibition) at 10uM” value is recorded as -11.8%.

With `C/C(=N\NC(=S)NC(C)C)c1ccc(C(C)(C)C)cc1`, the “hERG current change (%, negative = inhibition) at 10uM” value was determined as 11.1%.

On to `Cc1ccc(CN2CCN(CCCc3ccccc3)CC2CCO)cc1` (stereo not shown), for which the “hERG current change (%, negative = inhibition) at 10uM” value is -76.4%.

`O=c1oc2ccccc2c(N2CCCCC2)c1CN1CCCC1`: the “hERG current change (%, negative = inhibition) at 10uM” value is -54.4%.

`C/C(=N\NC(=O)c1ccc(NS(=O)(=O)c2cccs2)cc1)c1ccccc1`: the “hERG current change (%, negative = inhibition) at 10uM” value is recorded as 22.3%.

Regarding `Cc1ccc(-c2noc(CSc3nnc(-c4ccccc4)n3C)n2)cc1`, the “hERG current change (%, negative = inhibition) at 10uM” value is given as -3.5%.

Take `CCCCON1C(=O)c2cccc3cccc(c23)C1=O`: the “hERG current change (%, negative = inhibition) at 10uM” value is given as -4.38%.

For the compound `O=C(CSc1nnc(-c2ccccc2Br)o1)N1CCN(C(=O)c2ccco2)CC1`, the “hERG current change (%, negative = inhibition) at 10uM” value is on record as -40.9%.

For `Cc1cc(NC(=O)c2c([N+](=O)[O-])cnn2C)no1`, the “hERG current change (%, negative = inhibition) at 10uM” value is given as 14.2%.

For the compound `c1ccc(C(c2ccccc2)c2noc(CN3CCN(C4CCCC4)CC3)n2)cc1`, the “hERG current change (%, negative = inhibition) at 10uM” value is -70.1%.

As for `CN(CCCC(=O)NCc1ccco1)S(=O)(=O)c1ccccc1`, the “hERG current change (%, negative = inhibition) at 10uM” value was -5.89%.

Regarding `O=C(CCc1nc2ccccc2[nH]1)NCc1ccc2c(c1)OCO2`, the “hERG current change (%, negative = inhibition) at 10uM” value amounted to -38.1%.

In the case of `O=C(Nc1ccc(N2CCOCC2)cc1)c1cc2ccccc2o1`, the “hERG current change (%, negative = inhibition) at 10uM” value is given as 4.38%.

As to `C=CCOc1ccc(CN(C)CC(O)COc2ccc(CCC(C)=O)cc2)cc1` (stereo not shown), the “hERG current change (%, negative = inhibition) at 10uM” value is -63.6%.

As for `CC(C)(C)CC(=O)Nc1nn[nH]n1`, the “hERG current change (%, negative = inhibition) at 10uM” value is 24.3%.

Turning to `CCOC(=O)C1CCCN(S(=O)(=O)c2ccc(C)cc2)C1` (stereo not shown), the “hERG current change (%, negative = inhibition) at 10uM” value is listed as -2.86%.

With `CCCCn1c(=N)c(S(=O)(=O)c2ccc(Br)cc2)cc2c(=O)n3cccc(C)c3nc21`, the “hERG current change (%, negative = inhibition) at 10uM” value is 13%.

Regarding `Cn1c2ccccc2c2cnn(CC(=O)NCCCN3CCN(c4ccccc4F)CC3)c(=O)c21`, the “hERG current change (%, negative = inhibition) at 10uM” value is on record as -76.3%.

As to `COc1ccc(N2CCN(C(=O)C(=O)c3c(C)n(C)c4ccccc34)CC2)cc1`, the “hERG current change (%, negative = inhibition) at 10uM” value is on record as 10.4%.

Turning to `CCOC(=O)C1CN(S(=O)(=O)c2ccccc2)c2cc(S(=O)(=O)CC)ccc2O1` (stereo not shown), the “hERG current change (%, negative = inhibition) at 10uM” value is on record as -23.3%.

For the compound `CC(C)CN(CC(C)C)C(=O)c1cc2c(=O)n3ccccc3nc2s1`, the “hERG current change (%, negative = inhibition) at 10uM” value came out at 7.12%.
